Measurements as given in the supplement of paper PMC11732987, “Enantioselective OTUD7B fragment discovery through chemoproteomics screening and high-throughput optimisation” (Communications Chemistry, 2025).
A number with no mark means an inactive call.

Assays:
Experiment in all cases: log2 ratio of Biotin-Ahx-Ub-VS probe labelling (fragment/DMSO); higher = less target engagement (more negative = stronger competition), active = hit call of the paper (q ≤ 0.05, log2 ratio ≤ -1)
Conditions in all cases: compound concentration: 200 uM; treatment time: 3 h
[1] = target: T1, ALG13 (UniProt Q9NP73)
T1 sequence (whole entry): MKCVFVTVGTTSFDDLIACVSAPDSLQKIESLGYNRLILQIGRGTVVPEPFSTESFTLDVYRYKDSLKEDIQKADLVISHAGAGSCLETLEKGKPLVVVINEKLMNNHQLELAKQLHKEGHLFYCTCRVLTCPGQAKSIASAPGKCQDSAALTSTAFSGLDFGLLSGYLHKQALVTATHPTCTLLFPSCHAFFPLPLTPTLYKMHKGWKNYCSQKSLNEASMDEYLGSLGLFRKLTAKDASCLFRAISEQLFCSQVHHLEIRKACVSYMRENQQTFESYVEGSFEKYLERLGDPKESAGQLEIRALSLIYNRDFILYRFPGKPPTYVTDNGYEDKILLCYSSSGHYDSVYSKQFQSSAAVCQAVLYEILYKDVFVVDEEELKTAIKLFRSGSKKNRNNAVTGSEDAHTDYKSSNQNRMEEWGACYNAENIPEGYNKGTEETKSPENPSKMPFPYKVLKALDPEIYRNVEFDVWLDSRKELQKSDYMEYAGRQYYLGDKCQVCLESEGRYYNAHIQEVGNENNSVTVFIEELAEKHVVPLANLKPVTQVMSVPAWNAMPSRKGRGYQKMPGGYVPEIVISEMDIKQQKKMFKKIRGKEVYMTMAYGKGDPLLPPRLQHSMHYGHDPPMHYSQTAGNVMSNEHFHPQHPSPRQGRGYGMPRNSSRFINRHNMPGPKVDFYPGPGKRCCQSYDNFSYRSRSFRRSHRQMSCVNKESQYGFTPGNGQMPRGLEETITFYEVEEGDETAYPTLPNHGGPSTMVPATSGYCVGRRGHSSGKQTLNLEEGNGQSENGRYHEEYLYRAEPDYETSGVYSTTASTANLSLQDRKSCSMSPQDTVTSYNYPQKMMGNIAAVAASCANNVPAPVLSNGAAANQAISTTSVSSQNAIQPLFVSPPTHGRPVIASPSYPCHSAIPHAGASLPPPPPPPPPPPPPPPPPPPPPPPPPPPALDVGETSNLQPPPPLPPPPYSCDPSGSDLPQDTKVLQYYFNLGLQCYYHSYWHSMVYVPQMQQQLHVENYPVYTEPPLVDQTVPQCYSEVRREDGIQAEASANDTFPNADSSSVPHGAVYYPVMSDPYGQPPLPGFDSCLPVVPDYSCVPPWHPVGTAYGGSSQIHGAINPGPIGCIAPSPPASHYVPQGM
In short: (§1)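 HEK293T lysate (495 µg per sample, in Tris/CHAPS/IGEPAL buffer with protease inhibitors) was exposed in triplicate for 3 h to fragment at 200 µM or to vehicle, then to Biotin-Ahx-Ub-VS at 0.5 µM final for 1 h. Labelled DUBs were enriched on NeutrAvidin, digested with LysC and trypsin, and analysed by diaPASEF LC-MS/MS. Spectronaut label-free quantities were normalised to the global median, and values are average log2 ratios of fragment over vehicle from an unpaired t-test. Only proteins with ≥2 unique peptides were used.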

[2] = target: ATXN3 (UniProt P54252)
Chain of ATXN3 (P54252 whole entry): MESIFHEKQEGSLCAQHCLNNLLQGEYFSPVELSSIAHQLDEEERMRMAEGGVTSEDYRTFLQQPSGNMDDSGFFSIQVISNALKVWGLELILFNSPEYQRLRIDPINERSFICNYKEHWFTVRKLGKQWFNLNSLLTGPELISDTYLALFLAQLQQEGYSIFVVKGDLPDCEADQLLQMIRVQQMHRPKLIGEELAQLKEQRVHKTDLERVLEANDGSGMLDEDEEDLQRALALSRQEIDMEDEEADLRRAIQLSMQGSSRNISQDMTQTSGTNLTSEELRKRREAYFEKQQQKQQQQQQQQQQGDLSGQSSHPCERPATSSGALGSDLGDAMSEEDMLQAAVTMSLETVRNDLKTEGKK
In short: as §1

[3] = target: T2, BAP1 (UniProt Q92560)
T2 sequence (whole entry): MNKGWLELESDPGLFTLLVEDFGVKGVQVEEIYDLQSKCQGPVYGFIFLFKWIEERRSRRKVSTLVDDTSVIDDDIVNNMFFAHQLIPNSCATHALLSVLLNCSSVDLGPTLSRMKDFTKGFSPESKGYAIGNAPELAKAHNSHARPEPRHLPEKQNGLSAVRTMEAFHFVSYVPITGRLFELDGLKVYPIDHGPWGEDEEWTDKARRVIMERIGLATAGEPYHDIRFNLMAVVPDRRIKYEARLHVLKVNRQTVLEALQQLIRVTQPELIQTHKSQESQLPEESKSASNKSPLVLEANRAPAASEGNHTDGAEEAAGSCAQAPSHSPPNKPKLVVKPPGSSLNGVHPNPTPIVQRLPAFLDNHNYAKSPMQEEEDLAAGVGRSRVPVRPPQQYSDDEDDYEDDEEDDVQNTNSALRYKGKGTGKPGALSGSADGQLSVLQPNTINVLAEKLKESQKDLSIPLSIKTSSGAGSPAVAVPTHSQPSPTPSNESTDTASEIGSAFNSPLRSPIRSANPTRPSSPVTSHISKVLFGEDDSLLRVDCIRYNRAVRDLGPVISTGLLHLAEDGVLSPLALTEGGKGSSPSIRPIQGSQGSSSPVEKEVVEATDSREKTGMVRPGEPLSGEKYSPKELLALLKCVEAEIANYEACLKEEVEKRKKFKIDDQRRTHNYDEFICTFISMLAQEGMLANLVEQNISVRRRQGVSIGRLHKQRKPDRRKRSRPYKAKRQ
In short: as §1

[4] = target: EIF3F (UniProt O00303)
Chain of EIF3F (O00303 whole entry): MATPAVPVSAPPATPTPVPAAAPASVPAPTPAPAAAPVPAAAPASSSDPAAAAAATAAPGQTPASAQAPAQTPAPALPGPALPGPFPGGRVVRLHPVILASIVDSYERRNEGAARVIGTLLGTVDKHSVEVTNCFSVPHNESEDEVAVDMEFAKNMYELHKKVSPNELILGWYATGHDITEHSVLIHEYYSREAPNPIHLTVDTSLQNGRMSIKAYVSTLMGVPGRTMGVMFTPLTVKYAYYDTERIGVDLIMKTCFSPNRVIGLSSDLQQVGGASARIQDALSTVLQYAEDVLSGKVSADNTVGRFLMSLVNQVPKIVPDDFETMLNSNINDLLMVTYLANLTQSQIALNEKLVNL
In short: as §1

[5] = target: EIF3H (UniProt O15372)
Chain of EIF3H (O15372 whole entry): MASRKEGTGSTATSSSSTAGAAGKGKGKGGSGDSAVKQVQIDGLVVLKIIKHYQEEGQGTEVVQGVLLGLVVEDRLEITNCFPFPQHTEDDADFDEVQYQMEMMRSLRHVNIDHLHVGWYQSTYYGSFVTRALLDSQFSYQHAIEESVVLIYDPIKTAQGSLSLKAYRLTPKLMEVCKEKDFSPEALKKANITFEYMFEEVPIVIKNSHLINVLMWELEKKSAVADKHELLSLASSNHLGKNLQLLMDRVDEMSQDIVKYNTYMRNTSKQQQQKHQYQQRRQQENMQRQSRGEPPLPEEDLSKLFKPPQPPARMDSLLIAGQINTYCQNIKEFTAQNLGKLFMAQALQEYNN
In short: as §1

[6] = target: T3, FAM105A (UniProt Q9NUU6)
T3 sequence (whole entry): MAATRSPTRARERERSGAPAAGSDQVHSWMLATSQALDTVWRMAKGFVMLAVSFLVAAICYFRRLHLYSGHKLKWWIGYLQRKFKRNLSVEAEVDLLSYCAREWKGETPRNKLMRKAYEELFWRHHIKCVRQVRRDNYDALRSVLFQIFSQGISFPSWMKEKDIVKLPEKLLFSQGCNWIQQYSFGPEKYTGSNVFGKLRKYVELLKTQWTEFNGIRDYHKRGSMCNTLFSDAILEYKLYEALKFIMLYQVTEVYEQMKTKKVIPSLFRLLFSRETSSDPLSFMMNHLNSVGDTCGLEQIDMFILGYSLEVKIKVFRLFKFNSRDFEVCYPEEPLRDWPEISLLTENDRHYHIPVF
In short: as §1

[7] = target: OTUB1 (UniProt Q96FW1)
Chain of OTUB1 (Q96FW1 whole entry): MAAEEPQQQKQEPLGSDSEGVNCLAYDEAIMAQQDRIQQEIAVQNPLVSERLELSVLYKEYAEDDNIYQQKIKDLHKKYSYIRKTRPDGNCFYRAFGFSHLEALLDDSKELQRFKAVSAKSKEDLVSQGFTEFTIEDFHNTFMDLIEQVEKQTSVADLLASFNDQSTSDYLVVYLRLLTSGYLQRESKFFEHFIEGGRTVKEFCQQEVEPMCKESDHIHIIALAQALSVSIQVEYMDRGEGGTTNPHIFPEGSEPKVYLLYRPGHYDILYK
In short: as §1

[8] = target: T4, OTUD4 (UniProt Q01804)
T4 sequence (whole entry): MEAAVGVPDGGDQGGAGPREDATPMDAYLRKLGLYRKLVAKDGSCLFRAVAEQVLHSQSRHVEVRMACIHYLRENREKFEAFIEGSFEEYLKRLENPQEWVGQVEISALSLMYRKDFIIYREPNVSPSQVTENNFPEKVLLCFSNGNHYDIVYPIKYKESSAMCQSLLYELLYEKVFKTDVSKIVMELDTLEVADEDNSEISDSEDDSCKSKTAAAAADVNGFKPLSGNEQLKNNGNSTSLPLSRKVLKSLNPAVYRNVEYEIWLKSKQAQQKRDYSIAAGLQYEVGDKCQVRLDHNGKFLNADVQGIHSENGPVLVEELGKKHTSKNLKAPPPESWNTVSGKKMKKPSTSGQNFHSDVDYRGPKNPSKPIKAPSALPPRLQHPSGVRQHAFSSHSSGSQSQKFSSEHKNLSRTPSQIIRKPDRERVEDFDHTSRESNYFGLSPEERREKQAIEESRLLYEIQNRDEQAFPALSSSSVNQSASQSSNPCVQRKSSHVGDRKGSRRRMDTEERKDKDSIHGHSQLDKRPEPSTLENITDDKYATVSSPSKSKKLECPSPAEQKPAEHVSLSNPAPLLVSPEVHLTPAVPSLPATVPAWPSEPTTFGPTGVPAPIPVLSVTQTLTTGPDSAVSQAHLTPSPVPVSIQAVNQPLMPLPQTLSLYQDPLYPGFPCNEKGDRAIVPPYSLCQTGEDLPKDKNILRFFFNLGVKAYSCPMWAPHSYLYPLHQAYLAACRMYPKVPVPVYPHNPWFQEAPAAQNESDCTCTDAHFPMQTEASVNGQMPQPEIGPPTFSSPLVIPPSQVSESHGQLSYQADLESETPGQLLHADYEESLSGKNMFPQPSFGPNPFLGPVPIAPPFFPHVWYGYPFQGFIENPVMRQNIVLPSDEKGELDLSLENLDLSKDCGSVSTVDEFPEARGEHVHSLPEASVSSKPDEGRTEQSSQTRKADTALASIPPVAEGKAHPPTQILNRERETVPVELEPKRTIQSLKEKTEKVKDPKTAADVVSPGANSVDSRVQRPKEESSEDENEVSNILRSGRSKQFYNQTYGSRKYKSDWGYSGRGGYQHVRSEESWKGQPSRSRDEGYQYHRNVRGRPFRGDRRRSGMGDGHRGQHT
In short: as §1

[9] = target: T5, OTUD5 (UniProt Q96G74)
T5 sequence (whole entry): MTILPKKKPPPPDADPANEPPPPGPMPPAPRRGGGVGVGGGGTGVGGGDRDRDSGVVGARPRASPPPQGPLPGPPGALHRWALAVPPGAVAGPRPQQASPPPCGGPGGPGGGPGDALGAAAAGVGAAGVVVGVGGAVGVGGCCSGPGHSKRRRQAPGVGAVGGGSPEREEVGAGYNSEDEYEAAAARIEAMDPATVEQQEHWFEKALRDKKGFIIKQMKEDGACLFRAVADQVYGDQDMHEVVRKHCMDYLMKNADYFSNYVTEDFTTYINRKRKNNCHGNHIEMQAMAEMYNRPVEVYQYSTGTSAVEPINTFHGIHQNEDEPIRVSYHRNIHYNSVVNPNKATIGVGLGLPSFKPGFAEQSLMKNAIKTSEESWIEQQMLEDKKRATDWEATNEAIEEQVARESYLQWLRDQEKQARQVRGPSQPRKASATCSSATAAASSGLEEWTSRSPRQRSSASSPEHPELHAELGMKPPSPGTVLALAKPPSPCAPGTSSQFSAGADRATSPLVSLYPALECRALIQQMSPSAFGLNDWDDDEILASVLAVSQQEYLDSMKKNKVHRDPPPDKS
In short: as §1

CC(NC(=O)CCl)c1noc(Cc2ccccc2)n1 (centres undefined)
log2 ratio of Biotin-Ahx-Ub-VS probe labelling [1]: 0.107
log2 ratio of Biotin-Ahx-Ub-VS probe labelling [2]: -0.275
log2 ratio of Biotin-Ahx-Ub-VS probe labelling [3]: -2.73 (active)
log2 ratio of Biotin-Ahx-Ub-VS probe labelling [4]: -0.25
log2 ratio of Biotin-Ahx-Ub-VS probe labelling [5]: -0.398
log2 ratio of Biotin-Ahx-Ub-VS probe labelling [6]: -0.027
log2 ratio of Biotin-Ahx-Ub-VS probe labelling [7]: 0.0412
log2 ratio of Biotin-Ahx-Ub-VS probe labelling [8]: -0.692
log2 ratio of Biotin-Ahx-Ub-VS probe labelling [9]: -0.271
